Screening data as filed in PubChem.
Rango-impB inh: Rango-importin beta binding inhibition; 0.031% of 340,000 active; Q14974; Rango CFP/YFP FRET sensor + importin beta, 45 min; AID 540263; Potency, µM (doses to about 92.2 µM); further: nearly all actives have a fitted effect of over 15% in size
Target sequence (Q14974 whole entry, looked up): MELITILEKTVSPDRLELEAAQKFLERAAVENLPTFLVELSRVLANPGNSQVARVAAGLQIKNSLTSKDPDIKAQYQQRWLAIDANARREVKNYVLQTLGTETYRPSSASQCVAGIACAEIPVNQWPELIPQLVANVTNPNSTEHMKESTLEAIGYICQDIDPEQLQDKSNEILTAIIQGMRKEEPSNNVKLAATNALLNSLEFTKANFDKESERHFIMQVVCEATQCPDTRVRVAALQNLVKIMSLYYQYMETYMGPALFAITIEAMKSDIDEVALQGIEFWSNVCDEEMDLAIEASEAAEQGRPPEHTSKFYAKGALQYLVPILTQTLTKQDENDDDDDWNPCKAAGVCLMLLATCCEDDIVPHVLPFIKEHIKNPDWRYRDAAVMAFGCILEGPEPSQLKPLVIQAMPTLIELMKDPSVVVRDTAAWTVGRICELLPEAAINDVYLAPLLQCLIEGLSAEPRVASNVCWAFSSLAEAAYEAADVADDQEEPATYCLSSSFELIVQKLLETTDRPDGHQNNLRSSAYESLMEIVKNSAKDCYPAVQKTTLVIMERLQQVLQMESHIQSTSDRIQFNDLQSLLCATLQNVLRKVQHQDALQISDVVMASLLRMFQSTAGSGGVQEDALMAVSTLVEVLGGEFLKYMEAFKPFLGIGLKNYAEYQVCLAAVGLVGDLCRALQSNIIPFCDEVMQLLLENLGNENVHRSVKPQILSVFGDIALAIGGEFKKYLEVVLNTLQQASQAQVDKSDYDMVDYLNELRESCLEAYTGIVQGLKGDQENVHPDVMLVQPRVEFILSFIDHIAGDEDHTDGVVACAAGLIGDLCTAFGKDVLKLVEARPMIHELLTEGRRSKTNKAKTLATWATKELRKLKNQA
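Inhibition scored from the CFP 486 nm/YFP 530 nm FRET ratio 45 min after adding 0.125 microM importin beta to 50 nM Rango biosensor preincubated 5 min with compound (room temperature, PBS with DTT, Tween-20, BSA). No-importin wells as positive control.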
KCNH2 3.1 block: KCNH2 3.1 (human) potassium channel inhibition | 0.95% of 340,000 active | U2OS KCNH2 3.1, thallium flux FluxOr; stronger effect = lower value | AID 720553 | activity change, % (tested at about 1.8 µM);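 active means maximum activity change below -70%; inconclusive means maximum activity change from -70% to -50%; inactive means maximum activity change above -50%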;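 further: thallium influx rate constant from kinetic fluorescence after stimulation buffer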
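Channel expression came from 3.1 mutant virus (1.77 x 10^8 /mL) applied to suspended U2OS cells for 4 h. Flux was tracked with FluxOr dye plus Red40 quencher, and kinetic rate constants normalized to controls.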
CCT chaperon mod: changes cytosolic chaperonin activity | activity change, % (test concentration not listed), hits read low | 0.3% of 360,000 active | purified chaperonin ATPase assay, HTRF ADP detection, 30 min; in the data active means activity change below about -30%
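ATPase activity: ADP formed was measured by HTRF Transcreener (665/615 nm ratio) after 30 min at 37 deg C with 10 uM ATP. Compounds screened at one 76 uM concentration against 40 or 20 nM TRiC in Tris pH 7.4/KCl/MgCl2/DTT buffer.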
MmCpn inh: blocks the Methanococcus maripaludis chaperonin Mm-Cpn; purified Mm-Cpn ATPase, ADP Transcreener TR-FRET; Potency, µM (top dose mostly 76.9 µM), usual class: inhibitors; 0.031% of 330,000 active; AID 504842; active means well fitted inhibition curve with a large enough effect; inconclusive means small, poorly fitted or top-dose-only effect; further: nearly all actives have a fitted effect of over 80% in size
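Compound-treated chaperonin, 25 nM final, turns over 10 uM ATP at 37°C for 30 min following a 10 min preincubation; ADP generated competes with ADP-d2 for Eu-cryptate antibody, lowering FRET.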
Rango dissoc inh: inhibitors of RanGTP-induced Rango-importin beta complex dissociation. O95149+P62826. Biochemical FRET Rango-importin beta, RanGTP-induced dissociation. Potency, µM (titrated, usually from 46.1 µM). 0.071% of 340,000 active. AID 540253; further: nearly all actives have a fitted effect of over 45% in size
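Rango (0.1 uM)–importin beta (0.25 uM) complex; RanGTP-RCC1 trigger; 45 min RT; CFP/YFP FRET read.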
KCNH2 WT inh: blocks the wildtype human KCNH2 potassium channel | Q12809 | 0.37% of 340,000 active | activity change, % at 1.84 µM | U2OS, BacMam KCNH2, thallium flux FluxOr; stronger effect = lower value;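 active means maximum activity change below -70%; inconclusive means maximum activity change between -70% and -50%; inactive means maximum activity change above -50%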
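U2OS cells transduced with wild-type KCNH2 virus are loaded with FluxOr dye for 45 min, and thallium flux is measured in kinetic reads before and after stimulation buffer. Rate constants are normalized to DMSO controls.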
Each line names hits and unclear results; the compound was inactive in the other large screens. In the library only some 1.4% were active in any assay of this set; here they are far more common. Unless noted, the call rests on the fitted dose curve.

CCc1sc(C(=O)Nc2ccccc2N2CCOCC2)cc1C	none
O=C(NCC1CCCCC1)c1ccc(F)cc1Cl	none
CCCC[C@]12Cc3cc(C#N)ccc3C(O1)c1c(cc(-c3ccccc3)oc1=O)O2	none (no result: Rango-impB inh, KCNH2 3.1 block, CCT chaperon mod, Rango dissoc inh, KCNH2 WT inh)
CNC(=O)c1ccc(-c2nc(-c3ccccc3)cs2)cc1	CCT chaperon mod -45
CCOc1ccc(CN2CCN(Cc3[nH]c4ccc(OC)cc4c3C)CC2CCO)cc1 (centres undefined)	KCNH2 3.1 block -107, KCNH2 WT inh -73
CC(/C=C/c1ccccc1)=N\Nc1nc(-c2ccccc2)cs1	Rango-impB inh inconclusive, CCT chaperon mod -70
Cc1cccc(Nc2ncccc2C(=O)NCc2cccs2)c1C	KCNH2 3.1 block -73
Cc1cc(OCC(=O)Nc2ccc(CN3CCCCC3)cc2)ccc1Cl	KCNH2 3.1 block -86
CC(C)CCN(N=O)[C@@H](Cc1ccccc1)CN(N=O)[C@@H](Cc1ccccc1)CN(C)N=O	KCNH2 3.1 block -113 (no result: MmCpn inh)
O=C(COC(=O)C1CCCC1)Nc1ncc(Cl)cc1Cl	none
O=C(NCC(=O)N1CCCCC1)c1sc2ccccc2c1Cl	none
COc1cc(-c2nc(C(=O)NC3CCN(Cc4ccccc4)CC3)cc3c2[nH]c2ccccc23)cc(OC)c1OC	none
CCCCN(CCCC)C(=O)c1c[nH]c2ccc(S(=O)(=O)Nc3cccc(Cl)c3C)cc2c1=O	none (no result: Rango-impB inh, KCNH2 3.1 block, CCT chaperon mod, Rango dissoc inh, KCNH2 WT inh)
Cc1ccccc1C(=O)NC1CCN(CC(=O)N2CCCCC2C)CC1 (centres undefined)	KCNH2 WT inh -81
CCOc1ccc(NC(=O)CC2C(=O)N(CC)C(=S)N2CCN2CCOCC2)cc1 (centres undefined)	KCNH2 3.1 block -88
COC(=O)N1CCCCC1c1cc(C(=O)Nc2ccc(OC)cc2C)no1 (centres undefined)	none (no result: Rango-impB inh, KCNH2 3.1 block, MmCpn inh, Rango dissoc inh, KCNH2 WT inh)
OCC1(CCOc2ccccc2)CCN(Cc2cccn2-c2ncccn2)CC1	KCNH2 3.1 block -93
COc1ccc(N(C(=O)c2csnn2)C(C(=O)NC2CCCC2)c2ccccc2)cc1 (centres undefined)	none
NC(=Nc1nc(-c2ccccn2)cc2ccccc12)c1ccccn1	none (no result: MmCpn inh)
CS(=O)(=O)N(CC(=O)NC1CC1)C1CCCCC1	none (no result: KCNH2 3.1 block)
CC(=O)Nc1cncc(-c2ccccc2F)n1	none (no result: Rango-impB inh, KCNH2 3.1 block, MmCpn inh, Rango dissoc inh, KCNH2 WT inh)
COCCn1c(-c2cc(OC)c(OC)c(OC)c2)nc2oc3ccccc3c(=O)c2c1=O	none
O=C(Oc1ccc2ccc(=O)oc2c1)c1ccco1	Rango-impB inh inconclusive, Rango dissoc inh 16µM
Cc1ccc2c(c1)S(=O)(=O)c1ccc3ccccc3c1N2	CCT chaperon mod -37 (no result: MmCpn inh)
CCOc1ccc(CN2CCCC(CO)(Cc3ccc(F)cc3)C2)cc1 (centres undefined)	KCNH2 3.1 block -97
NC(=O)[C@@H]1CC2(CC(c3cccc(NC(=O)COc4ccc(Cl)cc4)c3)=NO2)CN1C(=O)COc1ccc(Cl)cc1 (some centres undefined)	none
CC(=O)Nc1ccc(S(=O)(=O)NCCc2cn3nc(C)c(C)nc3n2)cc1	CCT chaperon mod -79
COc1ccc(Cc2nnc(NC(=O)c3cccc(F)c3)s2)cc1OC	none
Cc1cc(C)n2c(Br)c(CSc3nc4ccccc4s3)nc2n1	KCNH2 3.1 block -78
Cc1ccc(C(=O)NC2CCN(CC(=O)Nc3ccccc3Cl)CC2)cc1	CCT chaperon mod -37
O=C(CN1CCN(S(=O)(=O)c2ccc(Br)s2)CC1)NC1CCCCC1	none (no result: MmCpn inh)
O=C(CCC(=O)N1CCOc2ccc(Cl)cc21)NCc1ccccc1	none
Cc1ccc(C(=O)CSc2nnc(CNc3ccc(C)cc3C)n2Cc2ccco2)cc1	none
Cc1noc(C)c1C(=O)Nc1c(F)cc(F)cc1Br	none
COc1cccc(OCc2cc(C3Nc4ccccc4C(=O)N3Cc3ccco3)ccc2OC)c1 (centres undefined)	none
OC1(c2cccs2)CN(c2ccccc2)C2=[N+]1CCCC2 (centres undefined)	none
Cc1noc(C)c1C(=O)Nc1nc(-c2cc(F)ccc2F)cs1	KCNH2 3.1 block -135
CN(C)CCN1CCN(C2CN(Cc3ccccc3)S(=O)(=O)C2)CC1 (centres undefined)	none (no result: Rango-impB inh, KCNH2 3.1 block, MmCpn inh, Rango dissoc inh, KCNH2 WT inh)
CN(CCO)CC(O)CN(c1ccccc1)c1ccccc1 (centres undefined)	none
COc1cc(/C=N/NC(=O)c2cccnc2)ccc1OCC(=O)N1CCOCC1	none
CC(=O)Nc1ccc(CN2CCC(CO)(CCOc3ccccc3)CC2)cc1	KCNH2 3.1 block inconclusive
CCOc1cc(C(=S)N2CCCCC2)ccc1OS(=O)(=O)c1ccc(Cl)cc1	KCNH2 3.1 block -114
O=C(O)c1ccc2c(c1)C(=O)N([C@H](Cc1c[nH]c3ccccc13)C(=O)O)C2=O	none (no result: Rango-impB inh, KCNH2 3.1 block, CCT chaperon mod, Rango dissoc inh, KCNH2 WT inh)
Cc1cc(NC(=O)C(=O)c2cn(C)c3ccccc23)no1	none
O=C(CCc1c[nH]c2ccccc12)OCC(=O)N1CCN(S(=O)(=O)c2ccccc2)CC1	KCNH2 WT inh -101
S=c1[nH]nc(-c2ccccc2)n1Cc1ccccc1	none
O=C(CSc1nnc(-c2ccc(OC(F)F)cc2)o1)NC(=O)NCc1ccco1	none
COc1cc(CN2CCC(CO)(CCOc3ccccc3)CC2)cc(OC)c1	KCNH2 3.1 block inconclusive
COCc1c(C(=O)OCC(=O)NCCN2C(=O)CSC2=O)oc2ccccc12	KCNH2 WT inh -120
CCOc1ccc(N2CC(O)(c3ccc(F)cc3)[N+]3=C2CCCC3)cc1 (centres undefined)	KCNH2 3.1 block -104
OC(CN1CCCCC1)CN(c1ccccc1)c1ccccc1 (centres undefined)	KCNH2 3.1 block -183
CC1(c2nnc(-c3ccc(Cl)cc3)o2)CC(c2ccc(Cl)cc2)=NO1 (centres undefined)	KCNH2 3.1 block -162
COc1ccc(C(=O)COC(=O)c2cnc(C)cn2)cc1OC	Rango dissoc inh inconclusive
Cc1ccc(NC(=O)CN2CCN(S(=O)(=O)c3cccs3)CC2)cc1S(=O)(=O)N(C)C	none
Clc1ccc(CN2C3=NCCCN3c3ccccc32)cc1	KCNH2 3.1 block inconclusive
COc1ccc(C)cc1NC(=O)Cc1csc(NC(=O)Nc2ccccc2OC)n1	none (no result: Rango-impB inh, MmCpn inh, Rango dissoc inh)
